Experimental findings from PubChem BioAssay (NCATS) are described below.

The target of experiment [1] is Rap guanine nucleotide exchange factor 3 (Homo sapiens) (UniProt O95398). The experiment is described as follows: Confirmatory qHTS for antagonist of cAMP-regulated guanine nucleotide exchange factor 3 (EPAC1) (AID 1645880). Further: nearly all actives have a fitted effect of over 55% in size. Further: potency means the concentration at half of the fitted maximal effect. The procedure, abridged:
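Nucleotide exchange uses 100 nM EPAC1, 250 nM RAP1B-BODIPY-GDP and 50 uM GDP, with compounds in a concentration-titration series. After 5 min at room temperature, fluorescence (480 nm ex/540 nm em) is read every 5 min for 30 min. Data are normalized to control ATA and DMSO.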
For orientation: In qHTS, concentration-response curves come from the screen itself.

The target is the same in experiment [2]. The experiment is described as follows: Confirmatory qHTS for agonist of cAMP-regulated guanine nucleotide exchange factor 3 (EPAC1) (AID 1645881).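 Further: EPAC1 catalysed release of BODIPY-GDP from Rap1B seen as fluorescence loss; 100% = effect of cAMP agonist control; nearly all actives have a fitted effect of over 75% in size.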
For experiment [3], the target named is Rap guanine nucleotide exchange factor 4 (Homo sapiens) (UniProt Q8WZA2). The experiment is described as follows: Confirmatory qHTS for agonist of cAMP-regulated guanine nucleotide exchange factor 4 (EPAC2) (AID 1645884).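 Further: nucleotide exchange releases bodipy-GDP from Rap1 and this lowers its fluorescence; on the % scale 0 is the no-effect control and ±100 the full control effect; nearly all actives have a fitted effect of over 65% in size.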
The target is the same in experiment [4]. The experiment is described as follows: Confirmatory qHTS for antagonist of cAMP-regulated guanine nucleotide exchange factor 4 (EPAC2) (AID 1645885). Further: nearly all actives have a fitted effect of over 25% in size. Further: potency means the concentration at half of the fitted maximal effect. On activity change, negative = inhibition: on the % scale 0 is the no-effect control and ±100 the full control effect.
For experiment [5], the target named is Rap guanine nucleotide exchange factor 3 (Homo sapiens) (UniProt O95398). The experiment is described as follows: Counterscreen qHTS for antagonist of cAMP-regulated guanine nucleotide exchange factor 3 (EPAC1) (AID 1645888).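 Further: fluorescence loss as bound BODIPY-GDP is released from Rap1B; % of control where 0% means no effect.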 The method in brief:
(§1)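 Rap1B–BODIPY-GDP (250 nM) with 50 uM GDP; compounds pin-transferred to 9.74 nM–152 uM final (activator) or from 7.32 nM upwards (inhibitor). Fluorescence Ex/Em 480/540 nm read at 5 and 30 min, then after adding cAMP or buffer, at room temperature.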

Experiment [6] shares this target. In words: Counterscreen qHTS for agonist of cAMP-regulated guanine nucleotide exchange factor 3 (EPAC1) (AID 1645889). Further: % of control where 0% means no effect; nearly all actives have a fitted effect of over 40% in size. The procedure, abridged:
as §1
(The purpose of a counterscreen is to sort out artefacts and off-target activity.)

Inconclusive results are not listed. A number with no mark means an inactive call. Active and inactive are the calls of the source. The call rests on the fitted dose curve; in most records, active means well fitted curve in the direction sought with a large enough effect; inconclusive means small, poorly fitted or top-dose-only effect, or another doubt; inactive means no such curve, though single readings can be large; an effect the other way counts as inactive or inconclusive.

Sequence of Rap guanine nucleotide exchange factor 4 (Homo sapiens) (Q8WZA2 whole entry, looked up): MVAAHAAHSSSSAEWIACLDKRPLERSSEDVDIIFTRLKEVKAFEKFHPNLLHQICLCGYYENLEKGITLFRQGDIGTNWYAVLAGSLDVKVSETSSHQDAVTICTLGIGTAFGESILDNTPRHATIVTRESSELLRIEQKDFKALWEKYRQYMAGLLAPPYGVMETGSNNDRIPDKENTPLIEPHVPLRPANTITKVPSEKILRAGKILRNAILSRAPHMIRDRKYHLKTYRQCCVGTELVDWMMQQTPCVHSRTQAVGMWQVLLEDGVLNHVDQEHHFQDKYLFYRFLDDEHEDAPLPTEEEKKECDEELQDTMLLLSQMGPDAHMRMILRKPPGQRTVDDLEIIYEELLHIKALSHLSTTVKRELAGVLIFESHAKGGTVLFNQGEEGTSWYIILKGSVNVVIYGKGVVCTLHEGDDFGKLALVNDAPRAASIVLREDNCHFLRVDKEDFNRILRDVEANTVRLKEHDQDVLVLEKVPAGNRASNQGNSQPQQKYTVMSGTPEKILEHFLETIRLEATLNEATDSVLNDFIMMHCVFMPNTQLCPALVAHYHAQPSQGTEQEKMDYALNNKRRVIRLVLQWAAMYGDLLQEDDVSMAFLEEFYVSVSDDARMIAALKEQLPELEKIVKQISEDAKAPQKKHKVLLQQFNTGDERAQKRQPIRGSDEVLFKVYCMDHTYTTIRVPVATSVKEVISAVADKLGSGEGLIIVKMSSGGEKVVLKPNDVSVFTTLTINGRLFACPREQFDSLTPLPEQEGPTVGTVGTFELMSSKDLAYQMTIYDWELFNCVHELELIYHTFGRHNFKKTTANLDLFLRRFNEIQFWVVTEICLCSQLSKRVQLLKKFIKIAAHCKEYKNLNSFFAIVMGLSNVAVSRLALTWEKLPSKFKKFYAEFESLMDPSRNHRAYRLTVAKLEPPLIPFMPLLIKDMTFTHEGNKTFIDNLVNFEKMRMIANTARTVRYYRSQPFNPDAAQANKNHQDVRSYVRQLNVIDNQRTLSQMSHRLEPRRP
Sequence of Rap guanine nucleotide exchange factor 3 (Homo sapiens) (O95398 whole entry, looked up): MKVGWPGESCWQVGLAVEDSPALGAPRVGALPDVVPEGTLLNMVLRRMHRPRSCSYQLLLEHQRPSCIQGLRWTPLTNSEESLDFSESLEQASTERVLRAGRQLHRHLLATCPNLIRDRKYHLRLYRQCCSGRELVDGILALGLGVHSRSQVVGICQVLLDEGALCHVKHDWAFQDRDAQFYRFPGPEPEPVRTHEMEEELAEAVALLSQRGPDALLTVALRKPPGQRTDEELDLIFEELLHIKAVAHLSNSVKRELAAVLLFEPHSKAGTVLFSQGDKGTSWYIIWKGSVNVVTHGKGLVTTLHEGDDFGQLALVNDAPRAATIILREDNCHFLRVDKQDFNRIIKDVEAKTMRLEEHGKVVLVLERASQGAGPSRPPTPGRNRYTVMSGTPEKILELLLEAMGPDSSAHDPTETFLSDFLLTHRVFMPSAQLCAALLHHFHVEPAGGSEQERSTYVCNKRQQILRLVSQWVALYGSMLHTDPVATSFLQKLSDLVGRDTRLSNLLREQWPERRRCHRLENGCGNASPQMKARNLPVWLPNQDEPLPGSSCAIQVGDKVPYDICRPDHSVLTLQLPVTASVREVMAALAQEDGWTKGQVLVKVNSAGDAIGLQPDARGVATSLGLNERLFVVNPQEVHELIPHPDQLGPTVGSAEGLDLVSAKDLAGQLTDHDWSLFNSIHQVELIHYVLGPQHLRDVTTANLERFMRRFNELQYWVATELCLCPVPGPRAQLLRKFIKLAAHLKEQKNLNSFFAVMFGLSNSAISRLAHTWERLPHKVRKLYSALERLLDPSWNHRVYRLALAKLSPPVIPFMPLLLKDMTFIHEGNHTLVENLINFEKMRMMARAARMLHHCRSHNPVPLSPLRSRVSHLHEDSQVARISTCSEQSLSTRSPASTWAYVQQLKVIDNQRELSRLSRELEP

Take `COc1ccc2cc3[n+](cc2c1O)CCc1cc2c(cc1-3)OCO2`: the Potency in experiment [1] was 19 µM (active). Also, the Potency result in experiment [2], in experiment [3], in experiment [4] and in experiment [5] was “inactive” each time.
`COc1ccc(Cl)cc1N(C)C(=O)Cc1noc2ccc(C)cc12`: the Potency result in experiment [1], in experiment [2], in experiment [3], in experiment [4] and in experiment [5] was “inactive” each time.
Take `COc1cc(/C=C2/C(=O)NN(c3ccc(Cl)cc3)C2=O)ccc1OC(=O)c1ccco1`: the Potency in experiment [1] was 47.8 µM (active). The Potency result in experiment [2], in experiment [3], in experiment [4] and in experiment [5] was “inactive” each time.
For the compound `COC(=O)C1=CN(Cc2ccc(OC)c(OC)c2)C=C(C(=O)OC)C1c1cccc(F)c1`, the Potency result in experiment [1], in experiment [2], in experiment [3], in experiment [4] and in experiment [5] was “inactive” each time.
For `Cc1cc(Nc2cccc(C(F)(F)F)c2)nc2ccc(NC(=O)c3ccc(N(C)C)cc3)cc12`, the Potency result in experiment [1], in experiment [2], in experiment [3], in experiment [4] and in experiment [5] was “inactive” in each case.
With `CS(=O)(=O)c1cccc(C(=O)OCC(=O)c2ccc3c(c2)OCCO3)c1`, the Potency entry in experiment [1], in experiment [2] and in experiment [4] was “inactive” in each case. For the same compound, in experiment [3], the activation is 8.5% [at 17.1 µM, percent relative to cAMP agonist control]. In addition, the activity change, negative = inhibition in experiment [5] was -4.85% [at 30.8 µM].
Take `COC(=O)c1ccccc1NC(=O)CN1C(=O)COc2ccccc21`: the Potency entry in experiment [1], in experiment [2], in experiment [3] and in experiment [5] was “inactive” in each case. The outcome in experiment [4] was “inactive [at 12.7 µM]”.
For `Cc1nc2cc(NC(=O)CCS(=O)(=O)c3ccccc3)ccc2s1`, the Potency entry in experiment [1], in experiment [2] and in experiment [4] was “inactive” each time. In experiment [3], the activation was -6.47% [at 17.1 µM, percent relative to cAMP agonist control]. Also, the activity change, negative = inhibition in experiment [5] is -11.5% [at 30.8 µM].
Consider `CCc1ccccc1NC(=O)c1cc2sc(Cl)cc2n1CC`, for which the Potency entry in experiment [1], in experiment [2], in experiment [3], in experiment [4] and in experiment [5] was “inactive” throughout.
As for `CC(=O)C1=C(C)OC2(O)c3ccccc3C(=O)C12O` (centres undefined), the Potency entry in experiment [1], in experiment [2] and in experiment [4] was “inactive” in each case. Also, the activation in experiment [3] was 4.3% [at 17.1 µM, percent relative to cAMP agonist control]. For the same compound, in experiment [5], the activity change, negative = inhibition was -10.4% [at 30.8 µM].
For `COC(=O)C1=NNCC12CC(=O)N(c1ccc(Br)cc1)C2=O` (centres undefined), the Potency entry in experiment [1], in experiment [2], in experiment [3], in experiment [4] and in experiment [5] was “inactive” in each case.
As to `Cc1ccc(C2=N/C(=C\c3c(C)nn(-c4ccccc4)c3N3CCCC3)C(=O)O2)cc1`, the Potency result in experiment [1], in experiment [2], in experiment [3] and in experiment [5] was “inactive” throughout. Besides, the Potency in experiment [4] was 15.1 µM (active).
For the compound `CSc1nnc(-c2ccccc2)c(-c2ccccc2)n1`, the Potency result in experiment [1], in experiment [2], in experiment [3] and in experiment [5] was “inactive” throughout. Moreover, the Potency in experiment [4] is 19 µM (active).
With `Cc1ccc(-c2csc(NC(=O)/C=C/c3ccco3)c2C(=O)O)cc1`, the Potency in experiment [1] is 25.1 µM (active). Also, the Potency entry in experiment [2] and in experiment [4] was “inactive” each time. Further, the activation in experiment [3] was 5.44% [at 17.1 µM, percent relative to cAMP agonist control]; in experiment [6], 18.5% [at 30.8 µM]. In addition, in experiment [5], the activity change, negative = inhibition was -12.5% [at 30.8 µM].
For `COc1ccc(OC)c(Nc2nc3ccccc3nc2-n2nc(C)cc2C)c1`, the Potency result in experiment [1], in experiment [2], in experiment [3], in experiment [4] and in experiment [5] was “inactive” each time.
Take `COc1cc(C2c3c(oc4ccccc4c3=O)C(=O)N2c2nc(C)c(C)s2)ccc1O` (centres undefined): the Potency result in experiment [1], in experiment [2], in experiment [3], in experiment [4] and in experiment [5] was “inactive” each time.
Turning to `O=C1NN(c2ccccc2)C(=O)/C1=C\c1ccc(-c2cc([N+](=O)[O-])ccc2O)o1`, the values for the Potency in experiment [1] and in experiment [4] were 37.9 µM (active) and 60.1 µM (active), respectively. Besides, the Potency result in experiment [2], in experiment [3] and in experiment [5] was “inactive” throughout.
As for `COc1ccc(C2c3c(ncn(CCCO)c3=N)Oc3ccc4ccccc4c32)cc1` (centres undefined), the Potency result in experiment [1], in experiment [2] and in experiment [4] was “inactive” each time. The activation in experiment [3] was 3.99% [at 17.1 µM, percent relative to cAMP agonist control]; in experiment [6] it was 22.2% [at 30.8 µM]. Also, the activity change, negative = inhibition in experiment [5] was 0.394% [at 30.8 µM].
As for `CN(C)C(=O)CCc1ccc2c3c([nH]c2c1)[C@]1(C)[C@@H](C(=O)N2CCCCC2)C[C@H](CC(=O)NCCc2ccccn2)C(=O)N1CC3`, the Potency entry in experiment [1], in experiment [2] and in experiment [4] was “inactive” each time. Moreover, in experiment [3], the activation was -3.15% [at 17.1 µM, percent relative to cAMP agonist control]. Besides, the activity change, negative = inhibition in experiment [5] is -16% [at 30.8 µM].
On to `CC(OC(=O)Cc1c[nH]c2ccccc12)C(=O)Nc1ccccc1F` (centres undefined), for which the Potency entry in experiment [1], in experiment [2], in experiment [3], in experiment [4] and in experiment [5] was “inactive” throughout.
`CN1CCN(C(CNC(=O)c2ccc(Br)o2)c2ccc(F)cc2)CC1` (centres undefined): the Potency entry in experiment [1] and in experiment [2] was “inactive” each time. For the same compound, in experiment [3], the activation was 4.5% [at 17.1 µM, percent relative to cAMP agonist control]. For the same compound, in experiment [4], the Potency was 1.69 µM (active). Further, the activity change, negative = inhibition in experiment [5] is -2.27% [at 30.8 µM].
For `O=C(COC(=O)c1ccc(O)cc1O)Nc1nnc(-c2ccccc2)o1`, the Potency result in experiment [1], in experiment [2], in experiment [3] and in experiment [5] was “inactive” in each case. Moreover, in experiment [4], the Potency was 84.9 µM (active).
Consider `CCc1ccc2oc(C(=O)Nc3ccccc3OC)cc(=O)c2c1`, for which the Potency result in experiment [1], in experiment [2], in experiment [3], in experiment [5] and in experiment [6] was “inactive” each time. Also, in experiment [4], the outcome is “inactive [at 12.7 µM]”.
Regarding `Brc1ccc(-c2csc(-c3c[nH]c4ccccc34)n2)cc1`, the Potency entry in experiment [1], in experiment [2] and in experiment [4] was “inactive” in each case. The activation in experiment [3] is 6.69% [at 17.1 µM, percent relative to cAMP agonist control]; in experiment [6] it was 15.5% [at 30.8 µM]. For the same compound, the activity change, negative = inhibition in experiment [5] is 3.69% [at 30.8 µM].
Take `CC(C)c1ccc(NC(=O)c2ccc(Cn3nc(N4CCN(c5ccccc5)CC4)ccc3=O)o2)cc1`: in experiment [1], the Potency is 84.9 µM (active). Further, the Potency entry in experiment [2], in experiment [3], in experiment [4] and in experiment [5] was “inactive” throughout.
For the compound `CCc1cccc2cc3c(N)c(C(=O)Nc4ccc(S(=O)(=O)N5CCCC5)cc4)sc3nc12`, the Potency in experiment [1] was 75.7 µM (active); in experiment [4], 67.5 µM (active). In addition, the Potency result in experiment [2], in experiment [3] and in experiment [5] was “inactive” throughout.
In the case of `NS(=O)(=O)c1cc(C(=O)NC2CCSc3ccccc32)ccc1Cl` (centres undefined), the results for the Potency in experiment [1] and in experiment [4] were 13.5 µM (active) and 30.1 µM (active), respectively. Further, the Potency entry in experiment [2], in experiment [3] and in experiment [5] was “inactive” throughout.
In the case of `COc1ccc2oc(C(=O)CCC(=O)O)c(N)c2c1`, the Potency result in experiment [1], in experiment [2] and in experiment [4] was “inactive” in each case. For the same compound, the activation in experiment [3] was 0% [at 17.1 µM, percent relative to cAMP agonist control]. Also, the activity change, negative = inhibition in experiment [5] was 3.66% [at 30.8 µM].
Take `COc1ccc(-c2cc(C(F)(F)F)nc(SCC(=O)NCCc3ccccc3)n2)cc1OC`: the Potency result in experiment [1], in experiment [2], in experiment [3], in experiment [4] and in experiment [5] was “inactive” throughout.
